aSyn yeast inh: qHTS of alpha-syn Inhibitors. Yeast expressing alpha-synuclein, growth rescue, BacTiter-Glo, 24 h. Potency, µM (series often up to 46.1 µM), actives largely listed as activators. 370,000 tested, 0.14% active. AID 652106, 2013; also: nearly all actives have a fitted effect of over 65% in size
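Galactose-induced alpha-syn yeast (OD600=0.02, raffinose-pregrown) + pinned cpd, 24 hr, 30 deg C; growth by BacTiter-Glo luminescence. Growth restoration scores as activation.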
Mito fusion act: qHTS Assay for Small Molecule Inhibitors of Mitochondrial Division or Activators of Mitochondrial Fusion | 320,000 tested, 0.23% active | S. cerevisiae fusion-defective mutant growth rescue, CellTiterGlo 48 h | Potency, µM (highest dose often 46.1 µM), hits mostly activators; also: nearly all actives have a fitted effect of over 45% in size
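Growth-rescue viability read-out: after 48 h at the non-permissive 37C in glycerol/ethanol YPEG, yeast mitochondrial fusion mutants are measured by CellTiterGlo luminescence; compounds (23 nl pinned per well) restoring growth score as division inhibitors or fusion activators.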
Abeta rescue: qHTS for compounds that reverse cellular toxicity of Amyloid beta (A-beta) peptide in yeast: Primary Screen; yeast expressing A-beta42, growth rescue, OD600, 48 h; response scale: 0% DMSO, 100% iron-clioquinol control; Potency, µM (highest dose often 46.1 µM), hits mostly activators; AID 1347071, 2019; 410,000 tested, 0.063% active; also: nearly all actives have a fitted effect of over 55% in size
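Growth rescue measured by 600 nm absorbance after 48 h yeast culture at 30 C with compound. Values normalized between DMSO and an equimolar ferric chloride plus clioquinol control.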
AT treatment: qHTS Assay for Identifying a Potential Treatment of Ataxia-Telangiectasia. Potency, µM (top dose mostly 57.5 µM), hits mostly activators. 320,000 tested, 0.19% active. F2112 A-T fibroblasts, KAP-1 phosphorylation AlphaLISA; neocarzinostatin DNA damage 30 min before lysis. AID 485349, 2010; also: nearly all actives have a fitted effect of over 45% in size
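ATM-like activity read as KAP-1 phosphorylation via AlphaLISA donor/acceptor antibody pairs after lysis and 6 hr at 25C. Cells were ATM-null patient fibroblasts (F2112, hTERT), dosed 60 min, then exposed to the DSB inducer NCS for 30 min.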
Glioma ERSR ind: qHTS for Inducers of the Endoplasmic Reticulum Stress Response (ERSR) in Human Glioma: qHTS | AID 602332, 2012 | U87-MG GRP78 promoter luciferase reporter, 16 h | 420,000 tested, 0.02% active | Potency, µM, most hits filed as activators; also: series mostly up to about 76 µM; nearly all actives have a fitted effect of over 35% in size
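Stably transfected U87-MG human glioma cells carrying a GRP78-based luminescent sensor were seeded at 1000 cells/well, pin-dosed with compounds and incubated 16 h. Luciferase reagent was then added, and end-point luminescence was read after 10 min at room temperature.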
TDP43 rescue: qHTS of TDP-43 Inhibitors; TDP-43 expressing yeast growth rescue, BacTiter-Glo, 24 h; Potency, µM (highest dose often 46.1 µM), usual class: activators; 410,000 tested, 1.8% active; also: nearly all actives have a fitted effect of over 50% in size
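Yeast cells expressing TDP-43 under galactose induction are exposed to compounds for 24 hr at 30 deg C. BacTiter-Glo luminescence measures growth, so protective compounds score as activators.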
A number is an active result; . = inactive; ? = inconclusive; / = not tested or not shown; [ ] = dose if it differs, or a comment. Shown are actives, neighbours in structure and some others; about 2.1% of the full set was active somewhere. Calls follow the shape of the dose curve; as a rule, active = well fitted curve in the direction sought with a large enough effect; inconclusive = small, poorly fitted or top-dose-only effect, or another doubt; inactive = no such curve, though single readings can be large; an effect the other way counts as inactive or inconclusive.

SMILES	aSyn yeast inh	Mito fusion act	Abeta rescue	AT treatment	Glioma ERSR ind	TDP43 rescue
COc1cccc(C(O)c2nc(-c3cccc(F)c3)cs2)c1 (configuration not stated)	.	/	.	/	.	22.4µM
Cc1scc(C(=O)N/N=C/c2ccc(OC(C)C)cc2)c1C	.	.	.	.	.	.
COc1ccc(N2C(=O)CC(SCc3ccc(Cl)cc3)C2=O)cc1 (configuration not stated)	.	.	.	.	.	22.4µM
CC1=NNC(=O)C1CCC(=O)N/N=C/C(Br)=C/c1ccccc1 (configuration not stated)	.	.	.	.	.	.
c1ccc(-c2nn3c(C4CCCCC4)nnc3s2)nc1	.	.	.	.	.	.
COc1cccc(-c2nc(N3CCN(C)CC3)c3ccccc3n2)c1O	.	.	.	.	.	.
Fc1ccc2c(c1)C(c1ccc(N3CCOCC3)cc1)=NNC(c1cccs1)=N2	.	.	.	.	.	?
COc1ccccc1C1NC(=O)NC(C)=C1C(=O)OCC1CCCCC1 (configuration not stated)	.	/	.	/	.	.
COC(=O)c1cc(C(=O)c2cccc(Cl)c2Cl)cn1C	.	.	.	.	.	17.8µM
C=C(C)CNC(=S)N/N=C/C1=CCC2CC1C2(C)C (configuration not stated)	.	?	.	.	.	18µM
COc1ccc(-c2nc3ccc(Cl)cn3c2Cc2cccc(Cl)c2)cc1OC	.	/	.	/	.	35µM
C=C(c1ccc2nc(NC(=O)OC)[nH]c2c1)c1cccs1	.	/	.	/	.	20µM
O=[N+]([O-])c1ccc(N2CCCC2)cc1N1CCCC1	.	.	.	.	.	16µM
COc1ccc(OC)c2c1C(=O)c1ccccc1C2=O	.	.	.	.	.	25µM
COC1=C(OC)C(=O)c2ccccc2C1=O	.	26µM	/	/	.	/
N#Cc1c(N)c(C#N)c(-c2ccc3c(c2)OCO3)c2c1CCCC2	.	.	.	.	.	.
Cc1cc(Nc2ccccc2C)n2nc(Cc3ccc(Cl)cc3)nc2n1	/	/	.	/	.	17.8µM
CCCCSc1nnc2n(-c3cccc(C)c3)c(=O)c3c4c(sc3n12)CCCC4	/	/	.	/	.	.
S=C(NC1CC1)SCc1ccco1	.	.	.	.	.	28.2µM
CSc1ccc(Cl)c(C(=O)N2CCOc3ccccc32)c1	.	.	.	.	.	?
CCc1nc(SCC(=O)Nc2nc3c(s2)CCCC3)c2ccccc2n1	.	.	.	.	.	10µM
O=C1C=C(c2ccc3ccccc3c2)C[C@@H](c2ccc(Cl)cc2)C1	.	.	.	.	.	.
COC(=O)c1cc(C)sc1NC(=O)CCc1ccccc1	.	.	.	.	.	11.2µM
CCCCNC(=O)CCn1c(=O)c2cccn2c2cccnc21	/	/	.	/	.	.
COC(=O)[C@@]12CCCCN1[C@H](c1ccc(-c3ccc(OC)cc3)c(OC)c1)[C@@H]1C(=O)N(C)C(=O)[C@@H]12	.	13µM	.	.	.	?
SMILES	aSyn yeast inh	Mito fusion act	Abeta rescue	AT treatment	Glioma ERSR ind	TDP43 rescue
CCOc1cc2c(cc1OCC)C(c1ccc(F)cc1)NCC2 (configuration not stated)	.	/	.	/	.	.
Cc1noc2ncnc(Sc3ccc(Br)cc3)c12	.	.	.	.	.	5.62µM
CN1C(C(=O)N2CCc3ccccc3C2)=CC(c2ccc(F)cc2)=NS1(=O)=O	.	.	.	.	.	12.6µM
CCc1cc(=O)oc2cc3occ(-c4ccc(OC)c(F)c4)c3cc12	.	16µM	.	.	.	.
Clc1cccc2sc(N3CCOCC3)nc12	.	/	.	/	.	.
COCCN=c1scc(-c2ccccc2)n1/N=C/c1c[nH]c2ccccc12	.	?	.	.	.	11µM
O=C(CN1CCN(C(=O)c2c(F)cccc2F)CC1)Nc1ccccc1C(F)(F)F	.	.	.	.	.	16µM
Cc1ccc(C2CN(C)C3(C(=O)Nc4ccccc43)C23COc2ccccc2C3=O)cc1 (configuration not stated)	.	.	.	.	.	3.5µM
O=C(Nc1ccc(F)cc1)c1ccc(CSc2ccc(Cl)cc2)o1	.	.	?	.	.	.[1.82 µM]
Cc1nc2nc(Cc3ccccc3)nn2c(C)c1Cl	.	.	.	/	.	?
O=S(=O)(NCCOc1ccccc1F)c1ccc(Cl)cc1F	.	/	.	.	.	22µM
COc1ccccc1C(=O)O/N=C1/CCCc2c1ccc(OC)c2[N+](=O)[O-]	.	.	.	.	.	.
c1csc(-c2csc(-c3cccs3)n2)c1	.	.	.	.	.	12.6µM
CCCCC(=O)NC1CC(=O)N(c2ccc3c(c2)OCCO3)C1 (configuration not stated)	/	/	.	/	.	.
COc1cc(=O)n2c(c1C(=O)N(C)Cc1nonc1C)CCN(C(=O)c1cc(C)ccc1C)CC2	/	/	/	/	.	/
CCc1c(C)sc(NC(=S)Nc2nc(C)cc(C)n2)c1C(=O)OC	.	.	.	.	.	.[0.397 µM]
Nc1cc(N2CCCC2)c(Cl)cc1[N+](=O)[O-]	.	.	.	.	.	11µM
Cc1ccc2onc(CNC(=O)N3CCN(c4cccc(C)c4C)CC3)c2c1	/	/	.	/	.	20µM
Cc1cccc(NC(=O)c2cnn(-c3ccccc3)c2C)c1C	.	.	.	.	.	.
Cc1ccc(S(=O)(=O)N(C)c2ccccc2)cc1	.	.	.	.	.	.
Cc1ncc2c(c1CNS(=O)(=O)N(C)C)CCN(C(=O)c1ccc(-c3ccc(F)cc3)cc1)C2	/	/	/	/	.	/
CN(C)c1ccc2nc3ccc(=O)cc-3sc2c1	.	/	.	/	.	.
Cc1cc(SCc2cc(=O)n3ccsc3n2)nc2ccccc12	.	.	.	.	.	11µM
Nc1nc(-c2ccco2)nn1C(=O)c1ccccc1	.	.	.	.	.	.

High-throughput results from PubChem BioAssay.
